{"source": "PubChem BioAssay (NCATS)", "note": "Inconclusive results are not listed. A call without a number means that no potency is given here. Active and inactive are the calls of the source. The call rests on the fitted dose curve; in most records, active means well fitted inhibition curve with a large enough effect; inconclusive means small, poorly fitted or top-dose-only effect; inactive means flat fitted curve, though single readings scatter. Potency means the concentration at half of the fitted maximal effect.", "data": [{"assay": "qHTS for Inhibitors of Plasmodium falciparum (DD2) proliferation (AID 504314);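 on activity, negative = inhibition: parasite DNA measured by SYBR Green fluorescence after red cell lysis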", "conditions": "P. falciparum Dd2 in erythrocytes, SYBR Green growth, 72 h; series mostly up to 6.11 µM", "how_it_was_run": "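P. falciparum Dd2 is grown in erythrocytes with test compound for 72 h at 37C under 5% CO2. Growth is scored by SYBR Green I fluorescence after detergent lysis, relative to artemisinin (0.29 uM) and DMSO controls.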", "values": [{"smiles": "CCN1C(=O)[C@@H]2[C@H]3[C@H](O)[C@H](O)CC(=NOCC[C@@H]4C=C[C@H](OC(C)=O)[C@@H](COC(C)=O)O4)[C@@H]3CC[C@H]2C1=O", "Potency": "inactive"}, {"smiles": "CSc1nnc2c(n1)C[C@H](c1ccccc1)[C@@H](C)[C@@H](C(=O)N1CCCC1)C2", "Potency": "inactive"}, {"smiles": "CCN(CC)CCCN=C1NC(c2cccc(C(F)(F)F)c2)C(C(=O)OC)=C(C)N1CC", "note": "(stereo not given)", "Potency": "inactive"}, {"smiles": "CCCCC1=CC2=CC(=O)C(C)(OC(=O)c3cnc4ccccc4n3)C(=O)C2=CO1", "note": "(stereo not given)", "Potency": "inactive"}, {"smiles": "COCCN1C=C2C(=O)C(C)(OC(=O)C3CCCC3)C(=O)C(c3ccccc3)=C2C=C1CCCC(=O)OC", "note": "(stereo not given)", "Potency": "inactive"}, {"smiles": "C#CCCOC(=O)N1C2=NC(C(=O)OC)=C(C(=O)OC)[C@@H]3N(C)c4ccccc4[C@]23C[C@H]1C(=O)OC", "Potency": "inactive"}, {"smiles": "COC(=O)[C@H]1[C@@H](c2cccc(C(F)(F)F)c2)NC(=O)N(Cc2ccccc2)[C@@H]1C", "Potency": "inactive"}, {"smiles": "O=C1c2ccccc2C(=O)N1CCCC[C@]12Cc3c(ccc4ccccc34)[C@H](O1)c1c(cc(-c3ccccc3)oc1=O)O2", "Potency": "753 nM (active)"}, {"smiles": "COC(=O)N1C2CC3(C)C=C(C)OC1(C)C3c1ccccc12", "note": "(stereo not given)", "Potency": "inactive"}, {"smiles": "CCCC[C@]12Cc3cc(C#N)ccc3[C@H](O1)c1c(c3ccccc3oc1=O)O2", "Potency": "inactive"}, {"smiles": "C=CC[C@@H]1C=C[C@H](ON=C[C@@H](C)[C@H](OCc2ccccc2)C(C)C)[C@H](CO)O1", "Potency": "inactive"}, {"smiles": "CCOC(=O)C(c1ccc(OC)c(OC)c1)C1c2ccccc2C=C(C)N1C(=O)OC", "note": "(stereo not given)", "activity, negative = inhibition": "-0.0023% [at 1.12 µM] (inactive)"}, {"smiles": "C[C@@H]1[C@@H](c2ccccc2)Cc2nc3ccccc3nc2C[C@H]1C(=O)N1CCCC1", "Potency": "inactive"}, {"smiles": "Cc1noc(C)c1S(=O)(=O)N1CCc2nc(-c3ccccc3)c3c(c2C1)CO[C@@H](C)C3", "activity, negative = inhibition": "2% [at 1.12 µM] (inactive)"}, {"smiles": "C=C(C(C)=O)C(O)c1ccc(Cl)cc1", "note": "(stereo not given)", "Potency": "inactive"}, {"smiles": "COCCN1C(=O)NC(c2cccc(F)c2)C(C(=O)OC)=C1C", "note": "(stereo not given)", "Potency": "inactive"}, {"smiles": "C=CCOC(=O)NC(c1ccc(F)c(F)c1)C(C(=O)COC)C(=O)OC", "note": "(stereo not given)", "Potency": "inactive"}, {"smiles": "COCCN1C(=O)N[C@@H](c2cccc(C(F)(F)F)c2)[C@H](C(=O)OC)[C@H]1C", "Potency": "inactive"}, {"smiles": "COC(=O)N(C=Cc1ccc(OC)cc1)CCc1ccc(OC)c(OC)c1", "Potency": "inactive"}, {"smiles": "COc1ccc2c(c1)C(NC(=O)C(F)(F)F)CC21CCCCC1", "note": "(stereo not given)", "Potency": "inactive"}, {"smiles": "COC(=O)[C@@]1(C=C2c3ccc(OC)cc3[C@@H](OC)[C@@H]2C)[C@@H]2C=CC[C@@H]21", "Potency": "inactive"}, {"smiles": "COC(=O)CC=C[C@@H](C)[C@@H](Cc1ccccc1Br)OC", "Potency": "inactive"}, {"smiles": "COc1cc2c(cc1OC)[C@@H]1O[C@](CCCCN3C(=O)c4ccccc4C3=O)(C2)OC2=C1C(=O)CC(C)(C)C2", "Potency": "753 nM (active)"}, {"smiles": "CC(C)=CCN1C(=O)C2(CC(C)=C[C@@H](C)O2)c2c(Br)cccc21", "note": "(stereo not given in full)", "Potency": "inactive"}, {"smiles": "COC(=O)CCCC1=CC2=CC(=O)C(C)(OC(=O)c3cccs3)C(=O)C2=CN1CCc1ccccn1", "note": "(stereo not given)", "Potency": "inactive"}, {"smiles": "C=CCOC(=O)N[C@H](c1cccc(C(F)(F)F)c1)C(C(C)=O)C(C)=O", "Potency": "inactive"}, {"smiles": "CC1=CC[C@@H](C)O[C@@]2(C1)C(=O)N(Cc1ccc(Br)cc1)c1ccccc12", "Potency": "inactive"}, {"smiles": "C#CC1(O)C(OC)=CC2C(=O)C1C(c1ccccc1)C2C", "note": "(stereo not given)", "Potency": "inactive"}, {"smiles": "C=CCN1c2ccccc2[C@]23C[C@@H](C(=O)OC)N(C(=O)OCC)C2=NC(C(=O)OC)=C(C(=O)OC)[C@H]13", "Potency": "inactive"}, {"smiles": "COc1cccc2c1C1(CCCCC1)CC2NC(=O)C(F)(F)F", "note": "(stereo not given)", "Potency": "inactive"}, {"smiles": "O=C1CCCC(C(C(=O)OCc2ccccc2)C(=O)OCc2ccccc2)C1", "note": "(stereo not given)", "Potency": "inactive"}, {"smiles": "COC(=O)CC=C1c2ccccc2[C@@H](OC)[C@@H]1C", "Potency": "inactive"}, {"smiles": "COC(=O)C1=C(C(=O)OC)[C@@H]2N(C)c3ccccc3[C@@]23C[C@@H](C(=O)OC)N(C(=O)NC(C)(C)C)C3=N1", "Potency": "inactive"}, {"smiles": "Cc1ccc(S(=O)(=O)NC(CCc2ccccc2)CC(=O)C(C)(C)C)cc1", "note": "(stereo not given)", "Potency": "inactive"}, {"smiles": "C[C@@H]1C=CCCO[C@]12C(=O)N(CC1CC1)c1cccc(Br)c12", "Potency": "inactive"}, {"smiles": "CC(C)Nc1oc(-c2ccccc2)nc1-c1ccc(C(F)(F)F)cc1", "Potency": "inactive"}, {"smiles": "COC(=O)c1ccccc1C[C@]1(C(=O)OC)C=C[C@H](C)[C@@H](c2ccccc2)N1C(=O)C(F)(F)F", "Potency": "inactive"}, {"smiles": "OC[C@H]1O[C@H](C#Cc2ccccc2)C=C[C@@H]1O", "Potency": "inactive"}, {"smiles": "O=C(NN=C1C[C@@H](O)[C@H](O)[C@H]2[C@@H]3C(=O)N(C[C@@H]4CCCO4)C(=O)[C@@H]3CC[C@H]12)OCc1ccccc1", "Potency": "inactive"}, {"smiles": "CCC(=O)C[C@@H](NC(=O)OC)c1ccccc1", "Potency": "inactive"}]}]}
